The list is not random: actives were taken first. Their share in the collection is about 12%.
PLK1 PBD block: qHTS for Inhibitors of PLK1-PDB (polo-like kinase 1 - polo-box domain): Primary Screen; Plk1 PBD binding of FITC phosphopeptide, fluorescence polarization; Potency, µM, actives largely listed as inhibitors; actives 2.8% (n = 360,000); further: series mostly up to about 57 µM; nearly all actives have a fitted effect of over 65% in size
G9a inh: qHTS Assay for Inhibitors of Histone Lysine Methyltransferase G9a; Histone-lysine N-methyltransferase EHMT2 (Homo sapiens), Q96KQ7; Potency, µM (highest dose often 102 µM), most hits filed as inhibitors; G9a H3K9 monomethylation, AlphaScreen, 2 h; actives 8.8% (n = 350,000); further: nearly all actives have a fitted effect of over 75% in size
Target sequence (Q96KQ7 913-1193 limits assumed): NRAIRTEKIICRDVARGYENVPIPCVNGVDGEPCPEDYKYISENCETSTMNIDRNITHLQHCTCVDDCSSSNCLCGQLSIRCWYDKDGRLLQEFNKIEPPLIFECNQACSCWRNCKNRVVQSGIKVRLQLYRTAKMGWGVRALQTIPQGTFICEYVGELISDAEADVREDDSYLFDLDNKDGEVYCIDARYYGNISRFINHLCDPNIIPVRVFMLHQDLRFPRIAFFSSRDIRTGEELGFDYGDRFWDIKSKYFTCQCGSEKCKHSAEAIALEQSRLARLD
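Methyltransferase reactions run at room temperature for 2 h (20 nM enzyme, 500 nM biotin-H3K9 peptide, 20 uM SAM) after a 15 min compound preincubation; product detected by AlphaScreen beads and anti-H3K9me1 antibody.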
BAZ2B block: qHTS Assay for Inhibitors of BAZ2B | Bromodomain adjacent to zinc finger domain protein 2B (Homo sapiens), Q9UIF8 | AlphaScreen BAZ2B-H3K14Ac peptide displacement | Potency, µM (doses to about 114 µM), usual class: inhibitors | actives 4.4% (n = 360,000) | AID 504333, 2011; further: nearly all actives have a fitted effect of over 60% in size
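Compounds, titrated to a top concentration of 110 uM, were incubated 30 min at room temperature with preformed BAZ2B/acetyl-K14 H3 peptide complex (50 nM each). Proximity signal was measured by AlphaScreen after 20 min with beads.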
HP1b binding inh: HTS for Inhibitors of HP1-beta Chromodomain Interactions with Methylated Histone Tails. Chromobox protein homolog 1 (Homo sapiens), P83916. AlphaScreen HP1-beta / biotin-H3K9me3 peptide binding. Potency, µM (highest dose often 114 µM), usual class: inhibitors. actives 0.56% (n = 390,000); further: nearly all actives have a fitted effect of over 70% in size
Target sequence (P83916 whole entry, looked up): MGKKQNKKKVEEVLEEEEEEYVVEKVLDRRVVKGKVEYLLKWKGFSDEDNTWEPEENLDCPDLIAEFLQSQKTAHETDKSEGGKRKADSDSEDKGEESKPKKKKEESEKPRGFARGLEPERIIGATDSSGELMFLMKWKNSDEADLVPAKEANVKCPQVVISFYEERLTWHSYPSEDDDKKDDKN
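Compound inhibition of the preformed complex between 50 nM HP1-beta and 50 nM biotinylated H3K9me3 peptide was read by AlphaScreen. Buffer was PBS pH 7.4 with 0.01% Tween-20. Incubations ran 30 min at room temperature, with 10 ug/mL donor/acceptor beads.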
JMJD2A Tudor: qHTS Assay for Inhibitors of JMJD2A-Tudor Domain | actives 4.4% (n = 390,000) | Potency, µM (titrated, usually from 114 µM), actives largely listed as inhibitors | AlphaScreen JMJD2A-Tudor / H3K4me3 peptide binding | Lysine-specific demethylase 4A (Homo sapiens), O75164; further: nearly all actives have a fitted effect of over 50% in size
PI5P4K alpha inh: qHTS for Inhibitors of phosphatidylinositol 5-phosphate 4-kinase (PI5P4K) | Phosphatidylinositol 5-phosphate 4-kinase type-2 alpha (Homo sapiens), P48426 | PI5P4Kalpha enzyme, ADP-Glo luminescence, 60 min; stronger effect = lower value | max response, % | actives 1.2% (n = 330,000) | AID 652105, 2013; active means max response of -50% or lower; inconclusive means between -30% and -50%; inactive means -30% or higher; further: value at the top dose of about 77 µM
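qHTS, 1536-well: enzyme/substrate mix, compound by pin tool, 5 microM ATP final; RT 60 min; ADP-Glo reagents 1 (45 min) then 2 (30 min); luminescence.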
Each line names hits and unclear results; the compound was inactive in the other large screens; ! = not active in a repeat. Unless noted, the call rests on the fitted dose curve; in most records, active means well fitted curve in the direction sought with a large enough effect; inconclusive means small, poorly fitted or top-dose-only effect, or another doubt; inactive means no such curve, though single readings can be large; an effect the other way counts as inactive or inconclusive.

CC(=O)C1=C(C)N=c2s/c(=C/c3ccc4c(c3)OCO4)c(=O)n2C1c1ccc(N(C)C)cc1 (centres undefined)	PLK1 PBD block 27µM, HP1b binding inh inconclusive (no result: G9a inh, BAZ2B block)
COc1cc(NCc2ccccc2)c2ncn(Cc3ccccc3)c2c1	HP1b binding inh inconclusive, JMJD2A Tudor 25µM (no result: G9a inh, BAZ2B block)
FC(F)(F)c1nc2ccccc2[nH]1	none
CCc1noc(C)c1C(=O)NNC(=O)c1cc(OC)c(OC)c(OC)c1	G9a inh 6.3µM
O=C1C(SCCO)=C(SCCO)C(=O)c2ccccc21	PLK1 PBD block 2.12µM, G9a inh 1.26µM!, BAZ2B block inconclusive, HP1b binding inh inconclusive, JMJD2A Tudor 8.91µM, PI5P4K alpha inh -106.7
Oc1cccc(CN2CCOCC2)c1O	HP1b binding inh 71µM, JMJD2A Tudor 10µM (no result: G9a inh, BAZ2B block)
Cc1ccc(-n2c(Cc3cccn3C)nnc2SCC(=O)N2CCc3ccccc32)cc1	G9a inh 44.7µM, BAZ2B block 50.1µM, HP1b binding inh inconclusive, JMJD2A Tudor inconclusive (no result: PI5P4K alpha inh)
CCOc1cc2c3c(c1)C(C)=CC(C)(C)N3C(=O)C2=O	G9a inh inconclusive, BAZ2B block inconclusive, HP1b binding inh inconclusive
O=C1N/C(=C/c2cccn2-c2ccccc2)C(=O)N1Cc1ccccc1F	G9a inh inconclusive
C/C(=N\N1CCN(C2c3ccccc3-c3ccccc32)CC1)c1ccncc1	BAZ2B block inconclusive, HP1b binding inh inconclusive, JMJD2A Tudor inconclusive
CC(CCc1ccccc1)NC(=O)COC(=O)c1ccc(NC(=O)CC#N)cc1 (centres undefined)	none
COc1ccc(NC(=O)CSc2ncnc3sc(C)cc23)cc1	none
Cc1ccc(S(=O)(=O)Nc2ccccc2)cc1[N+](=O)[O-]	none (no result: G9a inh, BAZ2B block)
COc1ccc(Nc2nc(Nc3ccc(OC)cc3OC)nc(N3CCOCC3)n2)c(OC)c1	G9a inh inconclusive, BAZ2B block 7.9µM, JMJD2A Tudor inconclusive (no result: PLK1 PBD block, PI5P4K alpha inh)
O=C(CCCSc1ccc(Cl)cc1)Nc1cc(S(=O)(=O)N2CCOCC2)ccc1O	PLK1 PBD block 3.36µM, G9a inh inconclusive, BAZ2B block inconclusive, HP1b binding inh inconclusive, JMJD2A Tudor 56.2µM
Cc1ccc(-n2c(C)cc(C3N=C(N)Nc4nc5ccccc5n43)c2C)c(C)c1 (centres undefined)	BAZ2B block 39.8µM, HP1b binding inh inconclusive, JMJD2A Tudor 39.8µM (no result: PI5P4K alpha inh)
COc1ccc(-c2cc(C)no2)cc1S(=O)(=O)NCCc1ccco1	PLK1 PBD block inconclusive, BAZ2B block inconclusive, JMJD2A Tudor 79µM
Cc1ccc(C(=O)Nc2ccc(Nc3ccccc3)cc2)cc1C	HP1b binding inh inconclusive, JMJD2A Tudor inconclusive (no result: G9a inh, BAZ2B block)
COc1cccc(CN2CCNC(=O)C2CC(=O)NCCc2ccccn2)c1 (centres undefined)	G9a inh inconclusive
Cc1ccc2c(c1)C(=O)C(=O)N2CCCOc1ccccc1	G9a inh 35µM, BAZ2B block 50µM, HP1b binding inh inconclusive, JMJD2A Tudor 56µM
Cc1cn(C2CCCCO2)c(=O)nc1NO (centres undefined)	JMJD2A Tudor 89µM (no result: G9a inh, BAZ2B block)
CCSc1ncc(Cl)c(C(=O)Nc2ccc(S(=O)(=O)N3CCCCC3CC)cc2)n1 (centres undefined)	none (no result: PLK1 PBD block, PI5P4K alpha inh)
CC1CC=CC2C1C(=O)N(Cc1ccccc1)C2c1ccc(/C=C/c2ccccc2)cc1F (centres undefined)	none (no result: PLK1 PBD block, G9a inh, BAZ2B block, PI5P4K alpha inh)
Cc1nc(C)c(C(=O)C2=C(O)C(=O)N(CCN(C)C)C2c2cccs2)s1 (centres undefined)	none
Cc1ccc(-n2c(=O)c3sc4ccccc4c3n(CC(=O)NC3CCCC3)c2=O)cc1C	none (no result: PLK1 PBD block, PI5P4K alpha inh)
COc1ccccc1C(=O)N1CCN(C(=O)[C@H]2O[C@@H](n3ccc(N)nc3=O)[C@H](O)[C@@H]2O)CC1	none (no result: G9a inh, BAZ2B block, HP1b binding inh, JMJD2A Tudor)
CCCCCCC1(C)NC(=S)N(c2ccccc2)N1 (centres undefined)	PLK1 PBD block 19µM, G9a inh 14µM, HP1b binding inh inconclusive, JMJD2A Tudor inconclusive (no result: BAZ2B block)
Cc1cc(C)n2nc(SCc3nnc(-c4ccc(F)cc4)o3)nc2n1	G9a inh 32µM (no result: PLK1 PBD block, HP1b binding inh, JMJD2A Tudor, PI5P4K alpha inh)
CC12CCC(C(=O)O)(c3nc4cc([N+](=O)[O-])ccc4nc31)C2(C)C (centres undefined)	none
CCCc1cc(CN2CCOCC2)c(O)c(CN2CCOCC2)c1O	PLK1 PBD block 6.7µM, HP1b binding inh 25µM, JMJD2A Tudor 11µM (no result: G9a inh, BAZ2B block)
CC(=O)N1CCC2(CC1)CN(Cc1ccc(C#N)cc1)C2	none (no result: PLK1 PBD block, BAZ2B block, HP1b binding inh, JMJD2A Tudor, PI5P4K alpha inh)
